Measured values published in PubChem BioAssay AID1159580 (chemical genetic matrix, 2015).
Values joined by “and” are separate entries in the source; they are usually repeats but may differ in a detail not shown here. Equal entries are not always repeated. The whole screen tested about 5,500 compounds, of which about 2,000 (36%) were called active. Another 18% or so got no clear call; they are omitted. Cut-off read from the data, not from the text of the source: active = normalized growth mostly below about 0.91 (no sharp cut-off); inconclusive = no clear call, values can overlap the other calls; inactive = mostly above about 0.92. This is one part of the list.

Test: chemical genetic growth profiling, strain panel (AID 1159580);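 note: tested at 20 µM; growth read once vehicle control cultures reached saturation at 30 °C; 1 = growth at the plate median or of vehicle wells; lower values mean less growth of the strain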
Conditions: S. cerevisiae deletion strains, growth OD

Measured: normalized growth

O[N+]1=CC=CCC1=S.On1ccccc1=S.[Zn]
active: locus YAL013W, strain DEP1, hits give low values 0.0588 | locus YAL021C, strain ccr4, hits give low values 0.0689 | locus YAL026C, strain drs2, hits give low values 0.0618 | locus YAL030W, strain snc1, hits give low values 0.0584 | locus YBL061C, strain skt5, hits give low values 0.0681 | locus YBR009C, strain hhf1, hits give low values 0.0728 | locus YBR021W, strain FUR4, hits give low values 0.0965 | locus YBR023C, strain chs3, hits give low values 0.0675 | locus YBR171W, strain sec66, hits give low values 0.0802 | locus YBR229C, strain ROT2, hits give low values 0.052 | locus YBR231C, strain swc5, hits give low values 0.0683 | locus YBR279W, strain paf1, hits give low values 0.0672 | locus YCL011C, strain gbp2, hits give low values 0.0581 | locus YCL016C, strain dcc1, hits give low values 0.0685 | locus YCL029C, strain bik1, hits give low values 0.0621 | locus YCL061C, strain MRC1, hits give low values 0.0686 | locus YCL069W, strain vba3, hits give low values 0.0611 | locus YCR088W, strain abp1, hits give low values 0.0601 | locus YDL005C, strain med2, hits give low values 0.081 | locus YDL035C, strain GPR1, hits give low values 0.0513 | locus YDL040C, strain nat1, hits give low values 0.061 | locus YDL074C, strain BRE1, hits give low values 0.0852 | locus YDL101C, strain DUN1, hits give low values 0.0624 | locus YDL185W, strain tfp1, hits give low values 0.0604 | locus YDL192W, strain arf1, hits give low values 0.0611 | locus YDR001C, strain nth1, hits give low values 0.0598 | locus YDR069C, strain doa4, hits give low values 0.0662 | locus YDR101C, strain arx1, hits give low values 0.0573 | locus YDR137W, strain rgp1, hits give low values 0.0942 | locus YDR150W, strain NUM1, hits give low values 0.0564 | locus YDR159W, strain sac3, hits give low values 0.104 | locus YDR162C, strain NBP2, hits give low values 0.0519 | locus YDR195W, strain ref2 0.122 | locus YDR297W, strain sur2, hits give low values 0.0587 | locus YDR318W, strain mcm21, hits give low values 0.0644 | locus YDR334W, strain swr1, hits give low values 0.0636 | locus YDR335W, strain msn5, hits give low values 0.0604 | locus YDR388W, hits give low values 0.0563 | locus YDR392W, strain spt3, hits give low values 0.102 | locus YDR502C, strain sam2, hits give low values 0.0617 | locus YEL003W, strain gim4, hits give low values 0.0591 | locus YEL037C, strain rad23, hits give low values 0.0593 | locus YEL061C, strain CIN8 (second series), hits give low values 0.0642 | locus YEL061C, strain CIN8, hits give low values 0.0538 | locus YER015W, strain faa2, hits give low values 0.0649 | locus YER016W, strain bim1, hits give low values 0.0653 | locus YER110C, hits give low values 0.0752 | locus YER111C, strain swi4, hits give low values 0.0747 | locus YER155C, strain BEM2 (second series), hits give low values 0.0952 | locus YER155C, strain BEM2, hits give low values 0.0682 | locus YER167W, strain BCK2, hits give low values 0.0543 | locus YFR010W, strain ubp6, hits give low values 0.0685 | locus YGL078C, strain dbp3, hits give low values 0.0615 | locus YGL086W, strain mad1, hits give low values 0.0569 | locus YGL167C, strain pmr1, hits give low values 0.0764 | locus YGL173C, strain kem1, hits give low values 0.0718 | locus YGL227W, strain vid30, hits give low values 0.0622 | locus YGL240W, strain doc1, hits give low values 0.0817 | locus YGL248W, strain PDE1, hits give low values 0.0522 | locus YGL253W, strain hxk2, hits give low values 0.0558 | locus YGR078C, strain PAC10, hits give low values 0.0545 | locus YGR135W, strain pre9, hits give low values 0.0622 | locus YGR252W, strain gcn5, hits give low values 0.164 | locus YHR013C, strain ard1, hits give low values 0.117 | locus YHR027C, strain rpn1, hits give low values 0.0678 | locus YHR030C, strain SLT2, hits give low values 0.0537 and 0.0956 | locus YHR079C, strain IRE1 (second series), hits give low values 0.0577 | locus YHR079C, strain IRE1, hits give low values 0.111 | locus YHR094C, strain hxt1, hits give low values 0.0579 | locus YHR129C, strain ARP1, hits give low values 0.0604 | locus YHR142W, strain chs7, hits give low values 0.0777 | locus YHR200W, strain rpn10, hits give low values 0.0589 | locus YIL066C, strain RNR3, hits give low values 0.0511 | locus YIL073C, strain SPO22, hits give low values 0.113 | locus YIL125W, strain kgd1, hits give low values 0.0608 | locus YIR030C, strain dcg1, hits give low values 0.0598 | locus YJL092W, strain hpr5, hits give low values 0.0603 | locus YJL095W, strain BCK1 (second series), hits give low values 0.0629 | locus YJL095W, strain BCK1, hits give low values 0.0641 and 0.0953 | locus YJL115W, strain asf1, hits give low values 0.0768 | locus YJL129C, strain trk1, hits give low values 0.0933 | locus YJL134W, strain LCB3, hits give low values 0.0509 | locus YJL154C, strain vps35, hits give low values 0.064 | locus YJL164C, strain tpk1, hits give low values 0.0692 | locus YJL166W, strain qcr8, hits give low values 0.0996 | locus YJL168C, strain set2, hits give low values 0.0599 | locus YJL187C, strain SWE1 (second series), hits give low values 0.0508 | locus YJL187C, strain SWE1, hits give low values 0.0629
